Consider nine molecules from paper PMC5540273 (PLoS ONE, 2017).

Among the test systems are INSRR; INSR; IRAK1; IRAK3; IRAK4; ITK; KIT-autoinhibited; KIT; LATS1; LATS2; LCK; LIMK1; LIMK2.
Conditions in all cases: concentration: 1 μM, replicates: in singlicate; n = 1
The subject of assay [1] is JAK1(JH1domain-catalytic).
Assay [2] has as its system JAK1(JH2domain-pseudokinase).
In assay [3] the test system is JAK2(JH1domain-catalytic).
Assay [4] has as its system JAK3(JH1domain-catalytic).
In the next assay the test system is T1, JNK1.
T1 construct: gene MAPK8

Another assay has as its system T2, JNK2.
T2 construct: gene MAPK9

For the next assay, the system named is T3, JNK3.
T3 construct: gene MAPK10
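Also: KINOMEscan kinase panel screen.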

Consider `Cc1cc(N2CCC(NS(=O)(=O)c3ccc(F)cc3)CC2)nc(Nc2cccc(C#N)c2)n1.O=C(O)C(F)(F)F` [GSK1653537], for which the “%Inh” value was determined as 0% with INSRR; 0% in the assay with INSR; 0% in the assay on IRAK1; 0% in the assay with IRAK3; 4% with IRAK4; 1% in the assay with ITK. Also, the “%Inh” value in assay [1] is 7%; in [2], 0%; in assay [3], 6%; in assay [4] it was 0%; in the assay on JNK1 it was 16%; in the assay on JNK2 it was 17%. Moreover, the “%Inh” value in the assay with JNK3 is on record as 0%; in the assay on KIT-autoinhibited it was 0%; in the assay with KIT it was 0%; in the assay with LATS1, 0%; in the assay on LATS2 it was 0%; in the assay on LCK, 10%. The “%Inh” value in the assay on LIMK1 and in the assay with LIMK2 was 0% throughout.

Regarding `NC(=O)c1sc(-n2cnc3ccccc32)cc1OCc1ccccc1F` [GSK1024306], the “%Inh” value is recorded as 0% with INSRR; 0% in the assay with INSR; 0% in the assay with IRAK1; 0% with IRAK3; 0% in the assay on IRAK4; 8% in the assay with ITK. Moreover, the “%Inh” value was determined as 6% in [1]; 0% in assay [2]; 21% in assay [3]; 0% in assay [4]; 3% in the assay on JNK1; 28% with JNK2. Also, the “%Inh” value in the assay with JNK3 stood at 14%; with KIT-autoinhibited, 0%; with KIT, 0%; in the assay on LATS1, 0%; in the assay with LATS2, 0%; in the assay with LCK, 9%. Moreover, the results for the “%Inh” value in the assay with LIMK1 and in the assay on LIMK2 were 0% and 20%, respectively.

On to `CSc1ccc(NC2=C(c3ccccc3Cl)C(=O)NC2=O)cc1` [SB-342411], for which the “%Inh” value is 0% with INSRR; 0% with INSR; 0% with IRAK1; 0% with IRAK3; 19% with IRAK4; 4% in the assay on ITK. The “%Inh” value was found to be 0% in [1]; 0% in assay [2]; 0% in assay [3]; 48% in [4]; 1% in the assay with JNK1; 1% in the assay on JNK2. Besides, the “%Inh” value in the assay on JNK3 came out at 0%; with KIT-autoinhibited it was 0%; with KIT it was 25%; in the assay on LATS1, 5%; in the assay with LATS2, 23%; in the assay on LCK, 18%. For the same molecule, the “%Inh” value with LIMK1 worked out at 0%; with LIMK2, 7%.

As to `O=C(c1ccc(-c2cc(-c3c[nH]nc3-c3ccccn3)ccn2)cc1)N1CCCC1` [GW792479], the “%Inh” value is 0% with INSRR; 6% with INSR; 0% in the assay with IRAK1; 0% in the assay with IRAK3; 0% in the assay with IRAK4; 0% in the assay with ITK. In addition, the “%Inh” value in assay [1] is 0%; in [2], 15%; in assay [3], 0%; in assay [4], 39%; in the assay with JNK1, 27%; in the assay with JNK2 it was 0%. The “%Inh” value in the assay with JNK3 was 0%; in the assay on KIT-autoinhibited it was 0%; in the assay with KIT, 11%; in the assay on LATS1 it was 0%; with LATS2, 0%; with LCK, 3%. In addition, the “%Inh” value in the assay with LIMK1 and with LIMK2 was 0% each time.

For the molecule `N#Cc1ccc(Oc2ccc(Nc3ncnc4cc[nH]c34)cc2Cl)cc1`, the “%Inh” value is listed as 0% with INSRR; 0% with INSR; 16% in the assay with IRAK1; 3% in the assay on IRAK3; 13% with IRAK4; 9% in the assay with ITK. The “%Inh” value in assay [1] is given as 12%; in assay [2], 25%; in assay [3], 19%; in assay [4], 4%; in the assay on JNK1, 58%; in the assay on JNK2 it was 9%. The “%Inh” value stood at 20% in the assay with JNK3; 3% in the assay with KIT-autoinhibited; 31% in the assay with KIT; 22% in the assay on LATS1; 23% in the assay with LATS2; 0% in the assay with LCK. The “%Inh” value in the assay with LIMK1 stood at 13%; in the assay on LIMK2, 0%.

As for `CC(C)(C)c1ccc(-n2cnc3c(N)ncnc32)cc1` [SKF-97263], the “%Inh” value in the assay with INSRR is 6%; in the assay with INSR, 21%; with IRAK1, 0%; in the assay on IRAK3, 7%; in the assay on IRAK4 it was 0%; in the assay on ITK, 6%. The “%Inh” value amounted to 7% in assay [1]; 82% in assay [2]; 24% in [3]; 0% in assay [4]; 21% with JNK1; 3% in the assay with JNK2. Further, the “%Inh” value worked out at 1% in the assay on JNK3; 1% in the assay with KIT-autoinhibited; 38% with KIT; 0% in the assay on LATS1; 18% in the assay on LATS2; 8% in the assay on LCK. The “%Inh” value came to 8% in the assay with LIMK1 and 0% in the assay on LIMK2.

For `Cc1ccc(C)c(NC(=O)NCCNc2ccnc(Nc3ccc(F)cc3)n2)c1` [GSK1379878], the “%Inh” value with INSRR, in the assay on INSR, with IRAK1, in the assay on IRAK3, in the assay with IRAK4 and in the assay with ITK was 0% each time. For the same molecule, the “%Inh” value in assay [1] worked out at 0%; in [2], 0%; in assay [3], 1%; in assay [4], 0%; in the assay with JNK1, 13%; in the assay with JNK2 it was 13%. Also, the “%Inh” value in the assay with JNK3 is 2%; with KIT-autoinhibited, 0%; with KIT it was 0%; in the assay on LATS1, 0%; in the assay with LATS2, 0%; in the assay on LCK it was 3%. Besides, the “%Inh” value in the assay with LIMK1 and with LIMK2 was 0% throughout.

On to `CCc1nc(-c2cccc(N(C)S(=O)(=O)c3ccccc3)c2)c(-c2ccnc(Nc3ccc(N4CCN(C(C)=O)CC4)nc3)n2)s1` [GSK1645895], for which the “%Inh” value was 0% in the assay with INSRR; 20% with INSR; 11% in the assay on IRAK1; 0% with IRAK3; 13% in the assay on IRAK4; 0% in the assay with ITK. For the same molecule, the “%Inh” value in [1] was 15%; in assay [2], 21%; in assay [3], 0%; in assay [4] it was 0%; with JNK1, 23%; with JNK2 it was 30%. Moreover, the “%Inh” value in the assay with JNK3 is listed as 22%; in the assay on KIT-autoinhibited, 8%; with KIT, 19%; with LATS1, 0%; with LATS2, 20%; in the assay with LCK, 44%. For the same molecule, the results for the “%Inh” value in the assay on LIMK1 and with LIMK2 were 31% and 0%, respectively.

As for `O=C(CCO)NCCn1ccc2ncnc(Nc3ccc(Oc4cccc(C(F)(F)F)c4)c(Cl)c3)c21`, the “%Inh” value with INSRR, with INSR, with IRAK1, with IRAK3, with IRAK4 and in the assay with ITK was 0% throughout. For the same molecule, the “%Inh” value in assay [1] is listed as 0%; in [2], 36%; in assay [3], 0%; in [4], 0%; in the assay on JNK1, 8%; in the assay with JNK2, 0%. Also, the “%Inh” value is 1% in the assay with JNK3; 0% in the assay on KIT-autoinhibited; 0% in the assay on KIT; 5% with LATS1; 2% with LATS2; 26% with LCK. The “%Inh” value in the assay on LIMK1 and in the assay on LIMK2 was 0% each time.
